In the library only some 8.9% were active in any assay of this set; here they are far more common.
KB-V1 cytotox: qHTS assay for MDR1-selective chemotherapeutics: Primary screen using the drug-selected MDR subline cells KB-V1; AID 1347076, 2019; KB-V1 MDR cells viability, CellTiter-Glo, 72 h; Potency, µM (highest dose often 46.1 µM), actives largely listed as cytotoxic; 3.4% of 400,000 active; further: potency means the concentration at half of the fitted maximal effect; on the % scale 0 is the no-effect control and ±100 the full control effect; nearly all actives have a fitted effect of over 60% in size
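Cytotoxicity via CellTiter-Glo luminescence after 72 h compound exposure at 37 degrees C. Cells: drug-selected KB-V1 line, DMEM phenol-red free plus 10% FBS. Compounds tested at multiple concentrations; normalized data fitted to concentration-effect curves.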
KB-3-1 cytotox: qHTS assay for MDR1-selective chemotherapeutics: Primary screen using the parental adenocarcinoma cell KB-3-1; 1.4% of 400,000 active; AID 1347075, 2019; Potency, µM (doses to about 46.1 µM), usual class: cytotoxic; KB-3-1 viability, CellTiter-Glo ATP luminescence, 72 h; further: potency means the concentration at half of the fitted maximal effect; on the % scale 0 is the no-effect control and ±100 the full control effect; nearly all actives have a fitted effect of over 60% in size
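Multi-concentration cytotoxicity screen in KB-3-1 cells grown in DMEM lacking phenol red with 10% FBS. After 72 h at 37 °C with compound, ATP-dependent luminescence was recorded.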
MCF10A rerep: A quantitative high throughput screen for small molecules that induce DNA re-replication in MCF 10a normal breast cells; 2.9% of 350,000 active; MCF 10A DNA re-replication, Hoechst nuclear intensity, 48 h; Potency, µM (doses to about 46.1 µM), for inactives: top-dose activity, positive = re-replication, most hits filed as activators; AID 624296, 2012; further: potency means the concentration at half of the fitted maximal effect; % of control where 0% means no effect; nearly all actives have a fitted effect of over 50% in size
SW480 rerep: A quantitative high throughput screen for small molecules that induce DNA re-replication in SW480 colon adenocarcinoma cells; 1.8% of 340,000 active; Potency, µM (series often up to 46.1 µM), without a hit: at the highest dose re-replication activation, most hits filed as activators; SW480 DNA re-replication, Hoechst DNA content imaging, 48 h; further: potency means the concentration at half of the fitted maximal effect; % of control where 0% means no effect; nearly all actives have a fitted effect of over 55% in size
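Hoechst fluorescence of nuclei (405 nm excitation, 500-530 nm emission) measured by plate-scanning imager after 48 hr compound exposure at 37 C; re-replication scored as increased number of nuclei with elevated intensity.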
D3 antag: qHTS of D3 Dopamine Receptor Antagonist: qHTS; D(3) dopamine receptor (Homo sapiens), P35462; D3R cells, DiscoveRx beta-arrestin luminescence, antagonist mode; hits give low values; max response, negative = inhibition, %; 2.5% of 360,000 active; in the data active means max response below about -50%; inconclusive means no clear call, values can overlap the other calls; further: on the % scale 0 is the no-effect control and ±100 the full control effect
Target sequence (P35462 whole entry, looked up): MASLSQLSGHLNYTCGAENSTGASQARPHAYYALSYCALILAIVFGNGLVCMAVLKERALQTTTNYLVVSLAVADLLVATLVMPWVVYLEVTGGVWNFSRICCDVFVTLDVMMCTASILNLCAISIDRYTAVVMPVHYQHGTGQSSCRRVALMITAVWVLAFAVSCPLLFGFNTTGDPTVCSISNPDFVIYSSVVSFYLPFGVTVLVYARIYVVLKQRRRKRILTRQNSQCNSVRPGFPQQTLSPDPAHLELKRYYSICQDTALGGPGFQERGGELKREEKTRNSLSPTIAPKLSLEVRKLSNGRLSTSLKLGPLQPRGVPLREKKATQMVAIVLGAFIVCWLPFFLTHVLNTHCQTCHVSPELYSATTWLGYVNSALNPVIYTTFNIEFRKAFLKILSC
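Cells plated overnight at 1500 cells/well, then exposed to library compounds with dopamine controls for 90 minutes at 37 degrees C. DiscoveRx reagent added for 30–60 minutes at room temperature; luminescence read, quantitative HTS format.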
DRD3 agonist: qHTS of D3 Dopamine Receptor Agonist: qHTS. max activation, %. 0.58% of 410,000 active. D3R DiscoveRx beta-arrestin cells, luminescence, 90 min. D(3) dopamine receptor (Homo sapiens), P35462. AID 652048, 2013; in the data active means max activation above about 30%; further: 0% is about no effect
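Agonist-mode cell screen: cells plated at 1500/well and incubated overnight at 37 °C, then exposed to library compounds for 90 min at 37 °C. Detection reagent was added for 30–60 min at room temperature, and luminescence was read.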
Numbers without * were called inactive; i = inactive; ? = inconclusive; . = no result given; [ ] = remark or other dose. Unless noted, the call rests on the fitted dose curve; in most records, active means well fitted curve in the direction sought with a large enough effect; inconclusive means small, poorly fitted or top-dose-only effect, or another doubt; inactive means no such curve, though single readings can be large; an effect the other way counts as inactive or inconclusive.

SMILES | KB-V1 cytotox | KB-3-1 cytotox | MCF10A rerep | SW480 rerep | D3 antag | DRD3 agonist
COc1cc(/C=C/C(=O)OCC(=O)Nc2ccccc2Sc2ccc(Cl)cc2)ccc1O | ? | i | 21µM* | 13% | 15 | -2
CCOCCn1ccc2c(OCC(=O)Nc3ccc(OC(F)(F)F)cc3)cccc2c1=O | i | i | . | . | . | 8
CCOc1ccc2c(c1)C(C)=CC(C)(C)N2S(=O)(=O)c1ccc(F)cc1 | ? | 7.3µM* | ? | ? | -12 | -17
Cc1cccc(N=C2NC(=O)/C(=C/c3cccnc3)S2)c1C | i | i | 13% | 13% | -61* | -4
CC(C)(C)c1ccc(-c2nc(NC(=O)CSc3ncnc4sc5c(c34)CCCC5)ns2)cc1 | . | . | . | . | . | -10
Cc1ccc(C(=O)OCC(=O)NNC(=O)c2cccs2)c(O)c1 | i | i | -17% | 18µM* | -19 | -7
Cc1cc(C)c(OCC(=O)N(Cc2ccc(N(C)C)cc2)CC2CCCO2)c(C)c1 (centres undefined) | . | . | . | . | . | 3
CCN(C(=O)COc1ccc(C)cc1OC)c1cccc2ccccc12 | 12µM* | i | 14% | -3% | 18 | 3
COC(=O)c1ccc(NC(=O)c2cccc(OC)c2)cc1 | i | ? | 0% | 0% | 20 | -2
CC(C)(C)OC(=O)N1CCC(c2c(C(=O)NCCN3CCC(Cc4ccccc4)CC3)cnn2-c2ccccc2)CC1 | ? | i | . | . | . | -20
Cc1ccc2c(c1)C(=O)C(=O)N2c1ccc(Cl)cc1 | i | i | 1% | 10% | -55* | -56
CCc1ccc(CNC(=O)c2ccc(CSc3nc4ccncc4n3Cc3ccc(OC)cc3)cc2)cc1 | i | i | . | . | . | -14
O=S(=O)(C/C(=C/CO)S(=O)(=O)c1ccccc1)c1ccccc1 | ? | ? | 0.82µM* | 1.2µM* | -59* | -34
COc1ccc(OC)c(-c2cc(C(=O)Nc3c(C)n(C)n(-c4ccccc4)c3=O)no2)c1 | 23µM* | i | 16% | 3% | ? | -3
COc1cc(C(=O)N=c2sc3ccccc3n2C)cc(OC)c1OC | 4.6µM* | i | -1% | -30% | 34 | 6
CCCCSC(=S)NC1CCS(=O)(=O)C1 (centres undefined) | i | i | 23µM* | ? | -12 | -8
c1ccc(-c2ccc3ncccc3n2)cc1 | i | i | . | . | 13 | -5
O=C(CSc1nnc(-c2ccccc2F)o1)N1CCc2ccccc21 | i | i | . | . | . | 6
COc1ccc(C)cc1NC(=O)C(=O)NCC(c1cccnc1)N1CCN(c2ccccc2F)CC1 (centres undefined) | i | i | . | . | . | -18
COc1ccccc1N(CC(=O)Nc1c(C)n(C)n(-c2ccccc2)c1=O)S(=O)(=O)c1ccc(C)cc1 | i | ? | -8% | -17% | -3 | 16
CCN(CC)CCCNC(=O)C(C)n1nc(C)n2c(cc3occc32)c1=O (centres undefined) | i | i | . | . | . | -15
O=C(O)c1cc(N/N=C/c2ccncc2)ccc1Cl | i | i | -13% | 30% | -27 | -19
CCOP(=O)(OCC)c1nc(-c2ccc(Cl)cc2Cl)oc1N1CCCCC1 | ? | i | 16µM* | 7% | 4 | 0
COc1cccc(N2CCN(C(=O)c3ccc(CS(=O)Cc4ccc(Cl)cc4)o3)CC2)c1 (centres undefined) | 16µM* | i | 7% | -2% | 19 | 1
CCC(C)(C)NC(=O)C(c1ccccc1F)N(Cc1ccco1)C(=O)c1csnn1 (centres undefined) | 18µM* | i | 11% | 1% | -15 | -3
SMILES | KB-V1 cytotox | KB-3-1 cytotox | MCF10A rerep | SW480 rerep | D3 antag | DRD3 agonist
CSCC(=O)N1CCCC(N2CCN(c3cccc(C(F)(F)F)c3)CC2)C1 (centres undefined) | i | i | 12% | -2% | 5 | -6
COc1cccc(OC2(C)CCN(Cc3ccc(-c4ccccn4)cc3)C2)c1 (centres undefined) | i | i | . | . | ? | 2
Cc1ccc(NC(=O)/C=C/c2ccco2)nc1 | 0.1µM* | 0.16µM* | ? | ? | -13 | -5
O=C(N/N=C/c1cc([N+](=O)[O-])ccc1O)NC12CC3CC(CC(C3)C1)C2 | i | i | ? | . | -22 | -4
N=c1nc(N)nc2n1NC(c1ccc(F)cc1)=CS2 | 1.3µM* | i | ? | -1% | -10 | -3
COc1ccc(C(=O)c2c(-c3ccc(OC)cc3)oc3ccc(-c4ccc(OC)nc4)cc23)cc1 | i | i | 5% | -88% | 16 | 4
Cc1ccc(CNC(=O)C2CCCN(S(=O)(=O)c3cn(C)cn3)C2)cc1 (centres undefined) | . | . | . | . | . | 10
COc1ccc(C(=O)NCc2ccc(OCCN(C)C)cc2)cc1OC | i | i | 0% | -8% | -72* | -76
O=C(CSc1nnc(NC(=O)C2CCC2)s1)Nc1ccc(N2CCOCC2)cc1 | i | i | -4% | -9% | -73* | -11
C=C(C)c1nc(Oc2ccccc2)nc(Oc2ccccc2)n1 | i | ? | 4.1µM* | ? | ? | -10
CC(=O)c1cn(CCOc2cc(C)ccc2C)c2ccccc12 | 2.1µM* | ? | -4% | 4% | 49 | 4
CC(C)(C)c1cc(NS(=O)(=O)c2ccc(Br)s2)no1 | i | i | -29% | -3% | -3 | 4
C[C@H](CN1CCCC1)C(=O)c1ccc(C(F)(F)F)cc1 | . | . | . | . | . | -4
Cc1[nH]n(-c2ccccc2)c(=O)c1/C=N/NC(=O)c1cccc(F)c1 | ? | ? | 13% | ? | -19 | -3
O=C1NC(=S)N/C1=C/c1cc([N+](=O)[O-])ccc1O | i | i | 27% | 10µM* | -107* | -5
O/N=C/c1ccc2cccc(OCc3ccccc3)c2n1 | i | i | 2% | -1% | 2 | 0

Assay outcomes (PubChem)
